High-throughput results as filed in PubChem.
HEK293 tox – cytotoxicity counter-screen for GLP-1 receptor inverse agonists | HEK293 cAMP-luciferase reporter cells, luminescence, 24 h | Potency, µM (highest dose often 38.3 µM), without a hit: at the top dose activity change, negative = inhibition, most hits filed as inhibitors | hit rate 0.13% among 410,000;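 further: loss of luciferase light is scored as toxicity; on the % scale 0 is the no-effect control and ±100 the full control effect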
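To flag toxic compounds, the library was rerun on cells for 24 hr at 37 deg C and 5% CO2. Viability-linked luminescence was captured 12 min after adding luciferase detection reagent.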
GLP1R inv ag – GLP-1 receptor (human) inverse agonism | hit rate 1.6% among 410,000 | P43220 | HEK293 GLP-1R CRE-luciferase, luminescence, 24 h; GLP-1R form is constitutively active | Potency, µM (doses to about 38.3 µM), without a hit: at the highest dose activity change, negative = inhibition, hits mostly inhibitors; further: on the % scale 0 is the no-effect control and ±100 the full control effect; nearly all actives have a fitted effect of over 55% in size
Target sequence (P43220 whole entry, looked up): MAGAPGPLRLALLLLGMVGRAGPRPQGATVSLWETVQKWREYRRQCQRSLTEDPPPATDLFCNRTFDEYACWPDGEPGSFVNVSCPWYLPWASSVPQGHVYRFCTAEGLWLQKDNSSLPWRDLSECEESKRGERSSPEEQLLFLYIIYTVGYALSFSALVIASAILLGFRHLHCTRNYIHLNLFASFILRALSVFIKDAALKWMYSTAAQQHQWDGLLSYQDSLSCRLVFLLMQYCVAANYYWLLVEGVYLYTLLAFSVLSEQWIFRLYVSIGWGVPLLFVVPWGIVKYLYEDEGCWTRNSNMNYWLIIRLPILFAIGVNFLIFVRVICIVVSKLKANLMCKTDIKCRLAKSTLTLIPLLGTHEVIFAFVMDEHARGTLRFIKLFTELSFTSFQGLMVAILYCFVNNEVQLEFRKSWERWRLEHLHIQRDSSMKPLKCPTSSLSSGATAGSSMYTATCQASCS
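Assay principle: reduced luminescence from a cAMP-responsive reporter in HEK293 cells co-expressing a constitutively active GLP-1R. Conditions: 24 hr compound incubation, 37 deg C, 5% CO2.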
GLP1R ag – GLP-1 receptor (human) agonism; P43220; HEK293 GLP-1R CRE-luciferase, luminescence, 4-6 h; cells express a hypersensitive GLP-1R form; Potency, µM (series often up to 45.6 µM), for inactives: at the top dose activation, hits mostly activators; hit rate 0.007% among 380,000; further: % of control where 0% means no effect
BRCA1 expr up – activators of BRCA1 expression | MCF7-BRCA1-FFLuc reporter, luminescence, 48 h; response scale: scaled: vehicle 0%, 10 µM genistein 100% | Potency, µM (highest dose often 46.1 µM), without a hit: top-dose activation, most hits filed as activators | hit rate 1.1% among 380,000 | AID 624202; further: nearly all actives have a fitted effect of over 80% in size
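Using MCF7 cells harboring a BRCA1 firefly luciferase reporter, plated 2 h before compound pinning, the screen measured luminescence after 48 h incubation. Responses were normalized to DMSO and 10 microM genistein, then fitted for concentration-effect.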
* hit, by the source's call; ? = inconclusive; · = not tested or not shown; [ ] = dose if it differs, or a comment. Rows were chosen to be rich in hits. Some 2.6% of all compounds tested hit in one or more screens of this group. The call rests on the fitted dose curve; in most records, active means well fitted curve in the direction sought with a large enough effect; inconclusive means small, poorly fitted or top-dose-only effect, or another doubt; inactive means no such curve, though single readings can be large; an effect the other way counts as inactive or inconclusive. Potency means the concentration at half of the fitted maximal effect.

SMILES	HEK293 tox	GLP1R inv ag	GLP1R ag	BRCA1 expr up
O=S(=O)(c1ccc2[nH]c3c(c2c1)CCCCC3)N1CCN(c2cccc(Cl)c2)CC1	-15%	?	·	·
CN(CCCNC(=O)Cn1c(=O)c2cccn2c2ccccc21)Cc1ccccc1	-10%	?	3%	6%
Cc1ccc(CN2CCSc3ccc(C(=O)N4CCN(c5cccc(C)c5C)CC4)cc32)cc1	-4%	-6%	·	·
Cc1ccccc1CN1CCN(S(C)(=O)=O)CC1	6%	5%	1%	-1%
CCCCN(CCCNC(=O)CN1N=C(c2ccc(C)cc2)CCC1=O)c1ccccc1	-5%	13µM*	·	·
CNC(=O)c1sc2ncccc2c1-n1cccc1	-10%	20%	·	·
O=C(O)c1ccc(N/N=C/c2cccc3nccnc23)cc1	-16%	12%	2%	13µM*
CCC(=O)Nc1ccc2c(c1)ncn2-c1ccc(C)cc1	17%[0.307 µM]	-11%[0.307 µM]	1%	2µM*
O=C(CCCN1C(=O)/C(=C\c2ccccc2)SC1=S)Nc1ccc(O)cc1	10µM*	?	-3%	-87%
C=CCN1C(=O)C2(c3ccccc31)C1CCCC=C1C(C#N)=C(N)C2(C#N)C#N (stereo not drawn)	-2%	4.5µM*	-2%	-50%
CN1CCN(c2ccc(-c3cccc(NC(=O)COc4ccc(Cl)cc4)c3)nn2)CC1	?	?	-16%	?
C[S+](C)CC[C@H](N)C(=O)O	·	·	9%	·
CCOc1ccccc1-c1nc(Cn2c(=O)cc(C)c3c(C)nn(-c4ccccc4)c32)c(C)o1	1%	7%	·	·
Cc1ccc(NS(=O)(=O)c2ccc(C(=O)N3CCC3)cc2)cc1	5%	-19%	11%	-6%
Cc1cc(C)c2c(n1)nn1c(C)c(CCC(=O)Nc3cccc(C)c3C)c(C)nc21	1%	6%	·	·
CCOc1ccc(CNC(=O)C2CCN(Cc3cc4ccccc4n3Cc3ccccc3C)CC2)cc1	6%	7.1µM*	·	·
Cc1ccc(NC(=O)N2CCc3c([nH]c4ccccc34)C2c2ccccc2F)c(Cl)c1 (stereo not drawn)	-12%	10µM*	·	·
O=C(NC(=S)N1CCN(c2ccc(C(F)(F)F)cc2[N+](=O)[O-])CC1)c1cccs1	10µM*	0%	-16%	-45%
Cc1ccc(C(=O)NC(=S)N(C)C2CCCCC2)cc1	-20%	21%	2%	8.9µM*
O=C(Nc1ccc([N+](=O)[O-])cc1)C(=O)Nc1cccc(C(=O)O)c1	-15%	1.1µM*	-15%	?
CCCC(=O)Nc1ccc2c(c1)c1ccccc1n2CC	6%	-19%	1%	-62%
O=C(O)/C=C/c1ccc([N+](=O)[O-])o1	-14%	7%	1%	12%
COc1ccc(-c2nc3ccccc3n3c(-c4cccc(C)c4)c4c(=O)n(C)c(=O)n(C)c4c23)cc1	13%	-11%	·	·
COc1ccc(CCn2c3c(c(=O)[nH]c2=O)C(NC(=O)c2ccccc2OC)(C(F)(F)F)C(=O)N3)cc1OC (stereo not drawn)	-6%	-5%	0%	-8%
CCn1c2ccccc2c2cc(NC(=O)Cc3ccc(S(=O)(=O)N4CCOCC4)s3)ccc21	-22%	10µM*	-9%	-8%
SMILES	HEK293 tox	GLP1R inv ag	GLP1R ag	BRCA1 expr up
O=C(Nc1cccnc1)c1ccc(CSc2ccccc2)cc1	-1%	-4%	4%	18%
CCOc1ccc(N/C(C)=C/C(=O)c2ccc3c(c2)OCCO3)cc1	10%	?	8%	4.5µM*
Cc1cc(S(=O)(=O)NCc2ccc(N3CCN(C)CC3)cc2)c(C)s1	16%	2.2µM*	0%	0%
CC(=O)Nc1ccc(-c2csc(Nc3ncccn3)n2)cc1	6%	8%	-5%	3.5µM*
CCn1c(=N)c(C(=O)NC2CCCCC2)cc2c(=O)n3cc(C)ccc3nc21	8%	16%	3%	0%
CCc1ccc(-c2nc(CS(=O)CC(=O)NCCN3CCCCCC3)c(C)o2)cc1 (stereo not drawn)	-26%	11µM*	-4%	34%
Nc1nc[nH]c(=O)c1N	·	·	·	3%
COc1cccc(CN2CCC2(C)C(=O)Nc2cccc(Oc3ccccc3)c2)c1F (stereo not drawn)	?	3.2µM*	20%	-54%
COC(=O)CNC(c1ccccc1)c1cc(Br)ccc1NC(=O)OCc1ccccc1 (stereo not drawn)	5%	4µM*	-3%	-38%
Cc1ccc2oc(-c3ccc(C)c(NC(=O)/C=C/c4ccco4)c3)nc2c1	-2%	3%	0%	0%
Cc1ccc(Cl)cc1N1CCN(C(=O)CSc2nnc3n2C(C)(C)Cc2ccccc2-3)CC1	-25%	4µM*	-18%	-83%
Cc1nn(C)cc1/C=N/NC(=S)Nc1ccc(Cl)cc1Cl	-14%	-18%	-1%	6%
O=C1N[C@@H](Cc2ccccc2)C(=O)N2[C@@H]3N(S(=O)(=O)c4ccccc4)c4ccccc4[C@]3(Br)C[C@@H]12	16%	10µM*	2%	-35%
CCC(CC)C(=O)Nc1ccc(OCc2cc(=O)n3ccc(C)cc3n2)cc1	-9%	12%	·	·
COc1ccc2nc(N3C(=O)CNC3=S)sc2c1	7.9µM*	?	0%	0%
COc1cccc(NC(=O)c2ccc(CN3CCOCC3)cc2)c1	-15%	-18%	-19%	11µM*
N/C(=N\OCc1ccc([N+](=O)[O-])cc1)c1ccccn1	-3%	1.3µM*	-3%	?
C=CCCN(C(CC(C)C)C(=O)OC)S(=O)(=O)c1ccccc1Br (stereo not drawn)	20%	?	-1%	-1%
CCC(C)Sc1cccc(-c2nc3ccc(C)cn3c2NC2CCCCC2)c1 (stereo not drawn)	-22%	11µM*	15%	6%
O=S(=O)(Nc1cccc(Cl)c1)c1ccc2[nH]c3c(c2c1)CCCCCC3	19%	?	·	·
CC(C)=CC(=O)Nc1ccc(Cl)cc1	2%	-11%	-1%	3.2µM*
CC(C)(C)OC(=O)N(CCc1ccccc1)Cc1cccc(OCc2cccc(NC(=O)C3CCC3)c2)c1	7%	?	-2%	-26%
COC(=O)c1c(C)[nH]c(/C=N/Nc2ccccc2)c1C	0%	10µM*	25%	36%
O[C@@H]1CN(CC2CCCCC2)[C@@H](c2ccccc2)C[C@H]1n1cc(C2CC2)nn1	-5%	4%	-2%	-16%
CNc1ccc(C=O)cc1Cl	·	·	·	32%
SMILES	HEK293 tox	GLP1R inv ag	GLP1R ag	BRCA1 expr up
O=[N+]([O-])c1ncccc1OCc1ccc(Cl)c(Cl)c1	-5%	?	26%	7.1µM*
N/C(=N\OC(=O)COc1ccc2ccccc2c1Br)c1ccccn1	8%	?	6%	10µM*
CCCCCCC[C@@H](C/C=C/CCC(=O)N(C)C/C(=C/Cl)C/C(=C\C(=O)N1C[C@H](O)CC1=O)OC)OC	-19%	11µM*	4%	-11%
COc1cc(OC)c(NC(=O)c2ccc3c(c2)N(Cc2ccc(C)cc2)CCS3)cc1Cl	2%	-2%	·	·
Cc1cc(C)cc(NC(=O)CSc2nnc(-c3ccccc3C)o2)c1	8%	0%	-9%	?
O=C(CN1C(=O)CCC1=O)Nc1nc(-c2nc3ccccc3s2)cs1	-27%	6%	3%	5µM*
COc1ccccc1N(C)S(=O)(=O)c1ccc(C(=O)Nc2ccc(C)cc2C)cc1	-23%	?	3%	-16%
